# According to PubChem BioAssay (NCATS):
# Target: Phenylethanolamine N-methyltransferase (Homo sapiens) (UniProt P11086)
# Assay: Confirmatory Screen for Target Class Profiling of Small Molecule Inhibitors of Methyltransferases (AID 1745852)
# Details: MTase-Glo luminescence, SAH detection, recombinant enzyme; measured here: PNMT max response; stronger effect = lower value
# Chain of Phenylethanolamine N-methyltransferase (Homo sapiens) (P11086 whole entry, looked up): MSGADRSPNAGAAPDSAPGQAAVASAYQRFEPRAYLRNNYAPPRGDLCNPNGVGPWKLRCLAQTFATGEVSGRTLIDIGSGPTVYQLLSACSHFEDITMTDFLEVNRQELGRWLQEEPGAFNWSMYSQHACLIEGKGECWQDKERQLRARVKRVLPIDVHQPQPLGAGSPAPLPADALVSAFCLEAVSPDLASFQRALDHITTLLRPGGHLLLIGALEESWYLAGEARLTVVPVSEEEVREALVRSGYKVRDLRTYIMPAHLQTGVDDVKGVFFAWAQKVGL
row,Compound,activity [%]
1,Cc1ccc(-c2ccc(N)nc2)c2cccnc12,1.29
2,COc1cccc(CN2C(=O)c3nc4ccccc4n3CC2(C)C(=O)NC2CCC(C)CC2)c1 (stereo not given),-8.56
3,CCCC1c2cccn2CCN1C(=O)Nc1ccc(Br)cc1 (stereo not given),-12.2
4,Cc1nc2c3ccccc3n3c(CCCC(=O)NCCCN(C)Cc4ccccc4)nnc3n2n1,-3.01
5,CCOC(=O)c1cc2n(n1)CC(C)(C(=O)NCCC(C)C)N(c1ccccc1C)C2=O (stereo not given),1.34
6,CCN1CCN(c2nc3c(S(=O)(=O)c4ccc(Br)cc4)nnn3c3ccccc23)CC1,-3.25
7,COc1ccc(CCNC(=O)c2ccc3c(=O)[nH]c4c(C(=O)NCC5CCCO5)sc(=S)n4c3c2)cc1OC (stereo not given),-16.5
8,Cc1cc2c(cc3n2CC(C)(C(=O)NC2CCCCCCC2)N(Cc2ccco2)C3=O)o1 (stereo not given),-6.55
9,Cc1ccccc1-c1[nH]nc2ncc(-c3c(C)noc3C)nc12,-28.1
10,CCOC(=O)c1ccc(NC(=O)Cn2c(=O)oc3cc(S(=O)(=O)N4CCCC4)ccc32)cc1,-37.8
11,Cn1c(COc2cccc(CN3CCCC3)c2Cl)nnc1C1CC(N)C1 (stereo not given),-1.62
12,N#Cc1cnc(N2CC3CCC(C2)N3CC(F)(F)F)s1,-0.128
13,CCC1CCCCN1CCCNC(=O)Cn1ccc2cc(S(=O)(=O)N3CCCCC3)ccc21 (stereo not given),-1.74
14,O=C(Nc1ccccc1)c1cnc2c(c1)N(C(=O)Cc1ccc(O)cc1)CCC2,-3.63
15,COc1ccc(-c2nnn3c2nc(N2CCOCC2)c2ccccc23)cc1,-35.3
16,CCc1ccc(N2C(=O)c3cc4sccc4n3CC2(C)C(=O)NC2CCCCCC2)cc1 (stereo not given),-7.25
17,COCc1nc2nc(-c3ccccc3)c(-c3ccc(O)c(F)c3)cc2n1C,-59.9
18,Cn1cc(CN2CCCC(COc3ccccc3C(=O)N3CCCCC3)C2)c2ccccc21 (stereo not given),3.6
19,O=C(Nc1ccc2c(N3CCOCC3)ncnc2c1)c1cccc(Cl)c1,-22.8
20,FC(F)(F)c1cccc(-c2nccn3c(C4CN(Cc5ccc6cn[nH]c6c5)C4)ncc23)c1,-2.02

row,Compound,activity [%]
1,CC1CCCCC1NC(=O)C1(C)Cn2c(cc3sccc32)C(=O)N1Cc1ccc(Cl)cc1 (stereo not given),-8.77
2,Cc1nc2cccnc2n1CC1CCCN(S(=O)(=O)c2ccc3c(c2)OCCO3)C1 (stereo not given),-0.0682
3,Cn1cnc(CN2CCNc3cc(Nc4ccccc4)ncc3C2)c1,-5.41
4,CC1(C)[C@H](Cc2cc(-c3ccccc3)on2)C[C@@H]1NCC1CC1,-13.1
5,COc1ccc(CCNC(=O)c2ccc3c(=O)[nH]c4c(C(=O)NC5CCCC5)sc(=S)n4c3c2)cc1OC,-23
6,COc1ccc2nc([C@H]3CCN(C4CCCCC4)C3)[nH]c2c1,-4.21
7,CCOCCCN1C(=O)c2cc3c(OC)ccc(OC)c3n2CC1(C)C(=O)NC1CCCCC1 (stereo not given),-10.4
8,O=C(NCc1ccc2c(c1)OCO2)c1sc(=S)n2c1[nH]c(=O)c1cc(Cl)ccc12,-48.4
9,COc1cc2c(cc1O)NC(=O)CC2c1cn[nH]c1-c1cc(C)ccc1C (stereo not given),-21.7
10,FC(F)(F)c1ccnc(N2CC[C@H](c3nnc(-c4ccncc4)o3)C2)n1,3.21
11,COC(=O)c1cc2n(n1)CC(C)(C(=O)NC1CCC(C)CC1)N(Cc1ccc(OC)cc1OC)C2=O (stereo not given),-13.3
12,O=C(NCCc1ccc(Cl)cc1)c1ccc2c(=O)[nH]c3c(C(=O)NCC4CCCO4)sc(=S)n3c2c1 (stereo not given),-36.4
13,COc1cccc([S+](=O)([O-])N2CCC3(C2)N=C(c2cccnc2)C(=O)N3)c1 (stereo not given),-16.9
14,CCCCNC(=O)c1cccc(-c2cc(N3CCN(C)CC3)nc(N)n2)c1,-4.09
15,O=C(Nc1ccc2c(N3CCCCC3)ncnc2c1)c1ccccc1C(F)(F)F,-19.5
16,CCCN1CCn2c3c(c4cc(OC)ccc42)CCN=C31,-5.52
17,COc1ccc(CCN2C(=O)c3cc4oc(C)cc4n3CC2(C)C(=O)NC2CCCCC2)cc1OC (stereo not given),-5.67
18,Cc1ccc2c(c1)c(-n1cccc1)c1n2CC(C)(C(=O)NCCC(C)C)N(Cc2cccnc2)C1=O (stereo not given),0
19,c1ccc(CN2CCc3c(sc4ncnc(N5CCOCC5)c34)C2)cc1,-7.28
20,O=C(Nc1ccc(F)c(Cl)c1)N1CCn2cccc2C1Cc1ccccc1 (stereo not given),-6.59
